Assay [1] in a line: qHTS RealTime-Glo MT Cell Viability Assay in HEK293 cells - 24 hour (AID 1224886). Also: top concentration of the series differs between compounds; nearly all actives have a fitted effect of over 50% in size. In short, it runs like this: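 Cells + reagent dispensed (600 cells/well, HEK293) → 5 h at 37 C/5% CO2 → 23 nL compound in DMSO pinned → 40 h at 37 C → luminescence read at 0, 8, 16, 24, 32, 40 h.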
In general terms: Quantitative high-throughput screening tests each substance at several concentrations.

A short description of assay [2]: A CellTox Green Cytotoxicity Assay to monitor cytotoxicity in HEK293 cells - 16 hour (AID 1224888). Also: nearly all actives have a fitted effect of over 35% in size. In short, it runs like this: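 HEK293 cells, 600/well, were preincubated 5 hours and then exposed to compounds at 37 C for up to 40 hours. A cell-impermeant cyanine dye staining dead-cell DNA was read by fluorescence at 0, 8, 16, 24, 32 and 40 h time points.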
A short description of assay [3]: qHTS RealTime-Glo MT Cell Viability Assay in HepG2 cells - 0 hour (AID 1224889). Also: nearly all actives have a fitted effect of over 50% in size. Also: potency is read from the fitted curve at half-maximal effect. Summed up: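 Real-time, nonlytic viability: 600 HepG2 cells/well mixed with NanoLuc enzyme plus prosubstrate; 5 h settle, compound (DMSO) added by pintool; luminescence monitored over 40 h at 37 C.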
Assay [4] in a line: A CellTox Green Cytotoxicity Assay to monitor cytotoxicity in HepG2 cells - 8 hour (AID 1224890). Also: nearly all actives have a fitted effect of over 45% in size. Also: potency is read from the fitted curve at half-maximal effect. In short, it runs like this: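 HepG2 cells, 600/well, preincubated 5 h with CellTox Green dye, then exposed to Tox21 compounds in DMSO at 37 C for up to 40 h. Dead-cell DNA fluorescence read at the indicated time point.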
Assay [5] can be described thus: qHTS assay to identify small molecule antagonists of the estrogen receptor alpha (ER-alpha) signaling pathway using the BG1 cell line in the presence of 0.1 nM 17-beta-estradiol - cell viability counter screen (AID 1259241). Also: nearly all actives have a fitted effect of over 40% in size. In short, it runs like this: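 VM7Luc4E2 cells (endogenous ER-alpha, 4×ERE-luciferase), hormone-starved 5 days in charcoal-stripped FBS, were treated with compounds plus 0.1 nM 17beta-estradiol for 22 hr at 37C; viability read in same wells as CellTiter-Fluor live-cell protease fluorescence.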

The nature of assay [6]: qHTS assay to identify small molecule antagonists of the androgen receptor (AR) signaling pathway using the MDA cell line in the presence of 0.5 nM R1881 - cell viability counter screen (AID 1259242). Also: nearly all actives have a fitted effect of over 45% in size. In short, it runs like this: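 MDA-kb2 cells (MMTV-luciferase, AR/GR responsive) were treated with compounds plus 0.5 nM R1881 (final) for 16 hr at 37C, 0% CO2. Viability was then read in the same wells as live-cell protease fluorescence (CellTiter-Fluor, 30 min).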

In assay [7] the target is Estrogen receptor (Homo sapiens) (UniProt P03372). The experiment in a line: qHTS assay to identify small molecule antagonists of the estrogen receptor alpha (ER-alpha) signaling pathway using the BG1 cell line in the presence of 0.1 nM 17-beta-estradiol (AID 1259244). Also: nearly all actives have a fitted effect of over 50% in size. Summed up: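 VM7Luc4E2 cells (endogenous full-length ER-alpha, 4×ERE-luciferase), kept 5 days in phenol red-free, charcoal-stripped FBS medium; 4,000 cells/well. Compounds added with 0.1 nM (final) 17beta-estradiol, 22 hr at 37C; luminescence read with ONE-Glo after 30 min.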
Chain of Estrogen receptor (Homo sapiens) (P03372 whole entry, looked up): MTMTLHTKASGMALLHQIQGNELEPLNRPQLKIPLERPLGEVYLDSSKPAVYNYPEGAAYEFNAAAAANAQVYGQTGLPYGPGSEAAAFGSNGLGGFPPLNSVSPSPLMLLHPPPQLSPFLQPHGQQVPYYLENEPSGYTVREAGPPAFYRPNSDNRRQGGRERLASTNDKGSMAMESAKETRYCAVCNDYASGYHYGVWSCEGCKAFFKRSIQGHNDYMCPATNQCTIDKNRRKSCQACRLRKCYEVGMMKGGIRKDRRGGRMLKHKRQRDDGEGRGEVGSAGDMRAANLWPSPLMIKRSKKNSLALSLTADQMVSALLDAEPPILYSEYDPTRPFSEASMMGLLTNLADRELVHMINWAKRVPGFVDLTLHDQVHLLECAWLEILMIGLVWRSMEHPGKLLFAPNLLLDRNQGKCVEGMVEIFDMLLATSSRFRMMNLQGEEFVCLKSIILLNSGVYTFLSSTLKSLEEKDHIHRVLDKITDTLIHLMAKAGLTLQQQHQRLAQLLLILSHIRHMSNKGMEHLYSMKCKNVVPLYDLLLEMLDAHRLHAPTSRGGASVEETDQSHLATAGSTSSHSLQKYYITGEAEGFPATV

A short description of assay [8]: qHTS assay to identify small molecule HDAC inhibitors (AID 1259364). Also: top concentration of the series differs between compounds; nearly all actives have a fitted effect of over 45% in size. In short, it runs like this: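 Wild-type HCT-116 cells, plated overnight at 37 C, exposed to compounds 2 hr at 37 C; luminogenic HDAC-Glo substrate then added 30 min at room temperature. Luminescence reports relative endogenous class I/II HDAC activity.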
The nature of assay [9]: qHTS assay to identify small molecule phospholipidosis (PLD) inducers (AID 1259344; active = well fitted curve in the direction sought with a large enough effect; an effect the other way counts as inactive or inconclusive). Summed up:
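Phospholipidosis is scored by imaging LipidTOX-stained pits in HepG2 cells exposed to compound for 24 h at 37 C; pit counts and integrated intensities per well and per cell serve as outputs.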

Assay [10] in a line: qHTS RealTime-Glo MT Cell Viability Assay in HEK293 cells - 8 hour (AID 1224887). Also: top concentration of the series differs between compounds; nearly all actives have a fitted effect of over 50% in size. In short, it runs like this: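 600 cells/well were plated with the nonlytic NanoLuc/prosubstrate reagent, pre-incubated 5 h, then given 23 nL of compound in DMSO. Incubation at 37 C for 40 h, with luminescence from viable-cell-reduced substrate read repeatedly from 0 h.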

The record followed here is PubChem BioAssay (Tox21).

Results filed as inconclusive are left out. Values without a mark were called inactive. Active and inactive are the calls of the source. Unless noted, calls follow the shape of the dose curve; as a rule, active = well fitted curve in the direction sought with a large enough effect in the repeat runs; inconclusive = weak or mixed curves; inactive = no such curve, though single readings can be large; an effect the other way counts as inactive or inconclusive.
% is scaled to controls: 0 for no effect and ±100 for the full control effect.

For `O=S1(=O)CCCC1`, the Potency result in assay [1], in [2], in assay [3], in [4], in assay [5] and in [6] was “inactive” throughout. Further, the Potency result in assay [7] and in assay [8] was “inactive” throughout.

For the molecule `Nc1c(NC/C=C\COc2cc(CN3CCCCC3)ccn2)c(=O)c1=O`, the activity change, negative = cytotoxicity in assay [1] was 3.04% [at 15.8 µM]; in assay [3], 8.54% [at 15.8 µM]; in assay [5], -19.8% [at 19 µM]. Moreover, the activity change in assay [2] is 3.09% [at 15.8 µM, hits give high values]. Also, the cytotoxicity increase in [4] is -13.1% [at 15.8 µM]. In addition, the viability change, negative = cytotoxic in assay [6] is -4.94% [at 19 µM]. For the same molecule, the result in assay [9] was inactive. Also, in assay [8], the activity change, negative = inhibition is -4.93% [at 19 µM].

As to `CCCCC/C=C/CC(=O)OC`, the Potency result in assay [1], in [2], in [3], in [4], in assay [5] and in assay [6] was “inactive” throughout. Moreover, in assay [8], the Potency entry is “inactive”.

Take `NCCc1ccn[nH]1`: the Potency result in assay [10], in assay [2], in [3], in assay [4], in [5] and in [6] was “inactive” throughout. The Potency entry in assay [7] and in assay [8] was “inactive” each time. For the same molecule, the molecule was called inactive in assay [9].

For the molecule `CCC1Nc2cc(Cl)c(S(N)(=O)=O)cc2S(=O)(=O)N1` (stereo unspecified), the Potency entry in assay [1], in [2], in assay [3], in [4], in [5] and in assay [6] was “inactive” in each case. Also, the Potency result in assay [8] is “inactive”. In assay [9], the molecule was called inactive.

Take `CCCCC[Si](OCC)(OCC)OCC`: the Potency result in assay [1], in [2], in assay [3], in assay [4], in [5] and in assay [6] was “inactive” throughout. Moreover, the Potency entry in [8] was “inactive”.

`C1=C\CC/C=C\CC/1`: the Potency result in [10], in [2], in [3], in [4], in assay [5] and in assay [6] was “inactive” throughout. The Potency result in assay [7] is “inactive”.

Take `Cc1ccccc1C`: the Potency result in assay [1], in assay [2], in assay [3], in assay [4], in assay [5] and in assay [6] was “inactive” each time. The Potency entry in [7] and in assay [8] was “inactive” in each case.

In the case of `Cc1ccc(C(=O)C(=O)O)cc1C`, the Potency entry in [1], in [2], in assay [3], in assay [4], in assay [5] and in assay [6] was “inactive” in each case. Besides, the Potency entry in assay [7] and in assay [8] was “inactive” throughout.

In the case of `Cc1cccc(Nc2ccncc2S(=O)(=O)NC(=O)NC(C)C)c1`, the Potency result in assay [10], in assay [2], in [3], in [4], in assay [5] and in assay [6] was “inactive” in each case. In addition, the Potency result in assay [7] and in assay [8] was “inactive” throughout. Also, the outcome in assay [9] was inactive.

In the case of `CC(=O)OCCCc1ccccc1`, the Potency entry in assay [1], in assay [2], in [3], in assay [4], in assay [5] and in assay [6] was “inactive” each time. Further, the Potency result in [8] was “inactive”.

Turning to `CCC1COC(=O)O1` (stereo unspecified), the Potency result in [1], in assay [2], in assay [3], in assay [4], in assay [5] and in assay [6] was “inactive” in each case. Besides, the Potency result in assay [7] and in assay [8] was “inactive” throughout.

As to `Nc1ccnc(=O)[nH]1`, the Potency result in [1], in assay [2], in assay [3], in assay [4], in [5] and in assay [6] was “inactive” in each case. The Potency entry in [7] and in assay [8] was “inactive” throughout.

`CCCCCC1CCCC(=O)O1` (stereo unspecified): the Potency result in assay [1], in assay [2], in [3], in assay [4], in assay [5] and in [6] was “inactive” in each case. For the same molecule, the Potency entry in assay [8] is “inactive”.

Regarding `Nc1ccc(/C=C/c2ccc(N)cc2S(=O)(=O)O)c(S(=O)(=O)O)c1`, the activity change, negative = cytotoxicity in [10] was 0.0792% [at 0.29 µM]; in assay [3], 2.99% [at 0.29 µM]; in [5], -1.15% [at 0.349 µM]. Also, the activity change in assay [2] is 0.863% [at 0.29 µM, hits give high values]. Besides, in assay [4], the cytotoxicity increase is -4.57% [at 0.29 µM]. Moreover, the viability change, negative = cytotoxic in assay [6] is 2% [at 0.349 µM]. The results for the activity change, negative = inhibition in assay [7] and in [8] were 6.51% [at 0.349 µM] and 6.62% [at 0.349 µM], respectively. Also, the outcome in assay [9] was inactive.

On to `C=CCOCC(CO)(COCC=C)COCC=C`, for which the Potency result in assay [1], in assay [2], in [3], in [4], in assay [5] and in assay [6] was “inactive” each time. Besides, the Potency result in assay [7] and in [8] was “inactive” each time.

In the case of `CN(C)CCCNCCC#N`, the Potency entry in assay [1], in assay [2], in [3], in assay [4], in assay [5] and in assay [6] was “inactive” throughout. Besides, the Potency result in assay [8] was “inactive”.

Take `O=C(Nc1cccc(C2=NCCN2)c1)Nc1cccc(C2=NCCN2)c1`: the activity change, negative = cytotoxicity in assay [10] is -0.375% [at 15.8 µM]; in assay [3], -1.91% [at 15.8 µM]; in [5], -3.18% [at 19 µM]. Besides, the activity change in assay [2] is -6.11% [at 15.8 µM, hits give high values]. Also, the cytotoxicity increase in assay [4] is -10.2% [at 15.8 µM]. In assay [6], the viability change, negative = cytotoxic is -0.888% [at 19 µM]. Also, the figures for the activity change, negative = inhibition in assay [7] and in [8] were -4.15% [at 19 µM] and 3.65% [at 19 µM], respectively. In addition, the molecule was classed as inactive in assay [9].

As to `C[C@@H]1C[C@H]2[C@@H]3C[C@H](F)C4=CC(=O)C=C[C@]4(C)[C@@]3(F)[C@@H](O)C[C@]2(C)[C@@]1(O)C(=O)CO`, the Potency entry in assay [10], in assay [2], in assay [5], in assay [6] and in assay [8] was “inactive” in each case. Also, in [3], the Potency was 21.3 µM (active). In assay [9], the molecule was called inactive.

With `CCC(=O)OCCC(C)CCC=C(C)C` (stereo unspecified), the Potency result in assay [2], in assay [3], in assay [4], in [5], in assay [6] and in assay [8] was “inactive” each time.

With `c1ccc(CNc2ncnc3nc[nH]c23)cc1`, the Potency entry in assay [2], in assay [3], in [4], in [5] and in assay [6] was “inactive” in each case.

For `CCCCC(CC)CNC(=O)CC(C)OC(=O)CCC(=O)O` (stereo unspecified), the Potency entry in assay [2], in assay [3], in [5], in [6], in [7] and in [8] was “inactive” throughout. Moreover, the Potency in assay [4] was 26.8 µM (active).

For the molecule `CC(C)SCc1ccco1`, the Potency result in assay [10], in assay [2], in [3], in [4], in [5] and in assay [6] was “inactive” in each case. Also, the Potency entry in assay [7] and in assay [8] was “inactive” in each case.

Regarding `C=C(C)[C@@H]1CC[C@@H](C)C[C@@H]1O`, the Potency entry in assay [10], in assay [2], in assay [3], in assay [4], in assay [5] and in [6] was “inactive” throughout. Also, the Potency result in assay [8] is “inactive”.

Regarding `O=c1cc(O)c(Cl)c[nH]1`, the Potency result in assay [10], in assay [2], in assay [3], in assay [4], in assay [5] and in assay [6] was “inactive” in each case. Also, in assay [8], the Potency result is “inactive”. Moreover, the molecule was called inactive in assay [9].

`CCCCOC(=O)C(C)OC(=O)CCC` (stereo unspecified): the Potency entry in [10], in assay [2], in [3], in assay [4], in [5] and in assay [6] was “inactive” each time. The Potency result in [7] and in assay [8] was “inactive” each time.

In the case of `FC(F)(F)/C(=N\OCC1OCCO1)c1ccc(Cl)cc1`, the Potency entry in assay [10], in assay [2], in assay [3], in [4], in assay [5] and in [6] was “inactive” each time. Further, the Potency result in assay [7] and in assay [8] was “inactive” throughout.
